Shown are actives, neighbours in structure and some others; about 2.4% of the full set was active somewhere.
CHO-K1 Ca ag = M1 agonist counterscreen hit in parental CHO-K1 cells | Fluo-8 calcium fluorescence; scaled to maximal ATP response, vehicle zero | activation, % at 3 µM | actives 0.48% (n = 360,000); in the data active = activation above about 15%;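 also: untransfected CHO-K1 host cells lacking M1 receptor as counterscreen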
CHO-K1 Ca antag = M1 antagonist counterscreen hit in parental CHO-K1 cells; ATP-induced calcium, Fluo-8 fluorescence; inhibition, % at 3 µM; actives 0.6% (n = 360,000);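 active = inhibition above a per-plate cutoff, the plate's mean sample inhibition plus 3 SD, cut at about 24% in these data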;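 also: 0% = DMSO plus EC80 ATP and 100% = DMSO alone without ATP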
M1 antag = antagonists of human M1 muscarinic receptor. inhibition, % at 3 µM. actives 1.3% (n = 360,000). AID 588852. CHO-K1 hM1, Fluo-8 calcium fluorescence, ACh EC80 antagonist. P11229;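 active = percent inhibition above its own plate's cutoff, namely the mean of that plate's compound wells plus 3 SD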;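 also: peak over basal fluorescence ratio during 140 s after agonist addition; 0% = ACh EC80 plus DMSO and 100% = DMSO alone without agonist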
Target sequence (P11229 whole entry, looked up): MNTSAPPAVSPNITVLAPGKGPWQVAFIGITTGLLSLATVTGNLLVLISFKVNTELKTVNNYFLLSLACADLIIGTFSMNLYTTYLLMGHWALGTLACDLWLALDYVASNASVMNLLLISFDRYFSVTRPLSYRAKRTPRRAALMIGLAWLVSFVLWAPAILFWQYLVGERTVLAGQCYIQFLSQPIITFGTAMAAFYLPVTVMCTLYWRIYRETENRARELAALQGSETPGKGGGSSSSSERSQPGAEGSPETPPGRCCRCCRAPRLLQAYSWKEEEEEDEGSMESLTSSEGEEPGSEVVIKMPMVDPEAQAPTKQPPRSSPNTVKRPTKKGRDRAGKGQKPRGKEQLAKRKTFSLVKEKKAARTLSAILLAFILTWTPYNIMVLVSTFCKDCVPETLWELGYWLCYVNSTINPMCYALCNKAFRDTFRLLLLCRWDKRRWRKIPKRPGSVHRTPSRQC
M1 ag = human M1 muscarinic receptor agonism. actives 0.33% (n = 360,000). CHO-K1 hM1, Fluo-8 calcium fluorescence, agonist mode; 0% DMSO, 100% acetylcholine EC100. activation, % at 3 µM. AID 588814. P11229;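 active = activation above the run's mean compound activation plus 3 SD, cut at about 16% in these data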;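 also: peak over basal fluorescence ratio within a 140 s kinetic read after compound addition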
M1 PAM = potentiates human M1 receptor response to acetylcholine; P11229; CHO-K1 hM1, Fluo-8 calcium fluorescence, ACh EC20; 0% = ACh EC20, 100% = maximal ACh; activation, % at 3 µM; actives 0.088% (n = 360,000); in the data active = activation above about 19%, passing the limit was not always enough
M1 PAM parental = nonselective activator or artifact in parental CHO-K1 calcium assay; ATP EC20, Fluo-8 calcium fluorescence; 0% at ATP EC20, 100% at ATP max; activation, % at 3 µM; actives 0.02% (n = 360,000); AID 602247;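 active = activation above the run cutoff, the mean activation of all test compounds plus 3 SD, cut at about 40% in these data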;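 also: peak over basal fluorescence ratio in a 140 s read after ATP addition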
* hit, by the source's call; · = no result shown.

SMILES	CHO-K1 Ca ag	CHO-K1 Ca antag	M1 antag	M1 ag	M1 PAM	M1 PAM parental
COc1ccccc1C1N(c2cc(Cl)ccc2OC)C(=O)C2CCCN21 (stereo not drawn)	-0.4	27.3*	-7.3	-4.8	2.8	-13.3
CN(C)c1ccc(/C=N/NC(=O)CNC(=O)c2ccc3c(c2)OCCO3)cc1	-0.3	-3.1	-1.3	-7.2	0.4	23.7
O=C(CSc1n[nH]c(=O)n1C1CC1)Nc1ccccc1	0.2	5.6	-1.2	-1.6	6.1	14.8
C#CCCCCCCC#CCN(C)C	0.0	25.6*	20.7	41.1*	-17.0	-14.2
O=C(O)C(=Cc1ccccc1[N+](=O)[O-])c1ccc2c(c1)OCO2	0.4	-11.3	-7.4	-0.7	1.9	9.9
Cc1c(C(=O)NCCC2=CCCCC2)oc2ccc(S(=O)(=O)N3CCOCC3)cc12	6.0	9.7	42.3*	3.0	-13.6	11.1
CC(C)[C@@H]1CC[C@@H](C)C[C@H]1OC(=O)C[n+]1cc(-c2ccc(Cl)cc2)n2c1CCCCC2	3.3	8.8	93.5*	-4.2	-23.4	12.5
O=[N+]([O-])c1ccc(Nc2ccccc2)c2nonc12	11.7	-8.0	-0.8	5.6	-4.1	-4.7
Fc1c(CSC(=S)N2CCOCC2)cccc1CSC(=S)N1CCOCC1	16.3*	-2.6	0.8	3.4	4.4	11.7
COc1ccc(Cc2nnc(N/N=C(\C)c3ccccc3)[nH]c2=O)cc1OC	-0.7	1.7	-4.8	-4.6	2.3	-13.9
CCc1cc(C(=O)N2CCN(C(=O)c3ccco3)CC2)sc1C	-0.3	10.3	0.7	-4.6	1.7	-10.9
CCN(CC)CCN(C(=O)c1ccc([N+](=O)[O-])cc1)c1nc2ccc(OC)cc2s1	0.3	-18.6	-12.1	-6.3	7.6	17.2
COc1cc(/C=N\NC(=O)C(C)(C)O)ccc1OC/C=C/c1ccccc1	1.9	5.7	10.1	-1.3	-6.9	-16.9
Cc1cc(=O)n2c3ccccc3n(CC(O)CN3CCN(Cc4ccccc4)CC3)c2c1C#N (stereo not drawn)	3.3	4.1	45.3*	-5.6	-21.9	-0.3
CCOC(=O)CCCNC(=O)CN1CCC(c2nc3ccccc3s2)CC1	0.9	-5.3	-15.7	-8.8	11.1	14.2
CC(=O)Oc1ccc2c(C)cc(=O)[nH]c2c1	-0.6	25.9*	-2.1	1.5	6.3	-7.9
CCCCCCCCCCCCCCCC[n+]1ccc(/C=N/O)cc1	0.4	-15.8	31.3*	-11.8	-24.4	32.3
O=S(=O)(c1ccccc1)N1CCC(Oc2ccc(-n3cnnn3)cc2)CC1	17.7*	2.5	36.7	2.4	-15.3	-11.9
COC(C(=O)Nc1ccccc1C(=O)N1CCOCC1)c1ccccc1 (stereo not drawn)	1.4	-14.4	-19.4	-0.6	8.5	10.5
CCC1Oc2ccc(C)cc2N(CC(=O)N(Cc2ccc(C)o2)C2CC(C)(C)NC(C)(C)C2)C1=O (stereo not drawn)	0.6	-6.8	29.2*	-1.8	-9.9	15.8
CN(C)Cc1cc(C(F)(F)F)ccc1C(O)(c1ccccc1)c1ccccc1	0.4	8.2	101.4*	-7.4	-31.0	-23.0
CC(C)CN1CCN(CCCOC(=O)Nc2cccc3ccccc23)CC1C (stereo not drawn)	0.2	0.4	31.9*	-7.1	-22.5	-1.2
CCCCCCCCCCCCCCC[C@@H](O)[C@@H](N)CO	0.0	-6.9	-24.8	9.5	-0.6	18.6
Cn1c(CNC(=O)CNS(=O)(=O)c2ccc(F)cc2F)cc(=O)n(C)c1=O	0.1	-17.8	-13.2	-0.2	18.8	-9.2
Cc1ccc(-n2c(-c3cccnc3)n[nH]c2=S)c(C)c1	-0.2	26.3*	0.5	-1.6	7.1	-6.5
COc1ccc(NC(=O)N2CCCCCC2)cc1OC	1.2	-2.7	-12.2	-0.8	-1.6	8.8
CCN(C[C@H]1N[C@@](C)(C(=O)OC)[C@H]2C(=O)N(Cc3ccccc3)C(=O)[C@@H]12)C(=O)Nc1ccc(Cl)cc1	-0.4	-6.3	3.2	-0.8	-4.0	6.3

Screens (PubChem)
